# A selection: hits, their analogues and other compounds. The true share with any hit is near 12%.
# AMA1-RON2 inh: AMA1-RON2 (P. falciparum) interaction inhibition. AlphaScreen AMA1-biotinylated RON2 peptide binding. Potency, µM (top dose mostly 58.2 µM), hits mostly inhibitors. 360,000 tested, 0.2% active. AID 720542; also: nearly all actives have a fitted effect of over 45% in size
#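 AMA1 (3D7) with his tag at 25 nM final met compounds first, then biotinylated RON2 peptide at 25 nM; detection used donor plus acceptor beads, 10 µg/mL apiece, read by AlphaScreen after 30 min at room temperature.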
# Pf growth 96h: inhibits malaria parasite growth, 96 h; Potency, µM (highest dose often 28.7 µM), most hits filed as inhibitors; 320,000 tested, 6.9% active; AID 504834; P. falciparum luciferase reporter growth, 96 h
#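 Two parasite generations (96 h, 37 C, 5% CO2) of compound exposure in infected erythrocytes (0.05% parasitemia, 2% hematocrit). Luciferase-reporter P. falciparum; decreased luminescence indicates inhibited growth, aimed at apicoplast-acting delayed death.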
# SARS PLP yeast: SARS-CoV PLP inhibition in yeast | Potency, µM (top dose mostly 32.9 µM), actives largely listed as activators | 330,000 tested, 0.19% active | S. cerevisiae expressing SARS-CoV PLpro, growth rescue | AID 485353; calls by dose curve; also: nearly all actives have a fitted effect of over 55% in size
# Pf growth 48h: inhibits P. falciparum growth in the first generation, 48 h; 310,000 tested, 5.9% active; Potency, µM (highest dose often 28.7 µM), hits mostly inhibitors; P. falciparum luciferase growth in erythrocytes, 48 h
#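 Compounds are pin-transferred into medium, infected erythrocytes (2% hematocrit, 0.1% parasitemia final) are added, and plates sit one parasite generation at 37 C in 5% CO2. Detection reagent is then added and luminescence measured.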
# NS1 inh: inhibitors of influenza NS1 protein function | Potency, µM (series often up to 46.1 µM) | 270,000 tested, 0.4% active; calls by dose curve; also: actives are rising curves; nearly all actives have a fitted effect of over 50% in size
#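 A cell-based growth assay was used: compounds that relieve NS1-induced slow growth of budding yeast raise OD600. Assay medium was yeast nitrogen base with ammonium sulphate and -URA supplement, pH 6.0, with 2% galactose.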
# HCV inh: HCV inhibition; Huh7.5.1 HCVcc-Cre infection, luciferase reporter, 44 h; Potency, µM (titrated, usually from 41.8 µM), hits mostly inhibitors; 340,000 tested, 3.4% active
#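 Antiviral activity was scored by luciferase reporter output from cells infected with HCVcc-Cre (~0.5 moi) in presence of compound, 44 h infection period, cells seeded 1,000/well 4 h prior.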
# A number is an active result; n = inactive; u = inconclusive; x = no result given; ! = not active in a repeat; [ ] = remark or other dose. Unless noted, calls follow the shape of the dose curve; as a rule, active = well fitted curve in the direction sought with a large enough effect; inconclusive = small, poorly fitted or top-dose-only effect, or another doubt; inactive = no such curve, though single readings can be large; an effect the other way counts as inactive or inconclusive.
SMILES,AMA1-RON2 inh,Pf growth 96h,SARS PLP yeast,Pf growth 48h,NS1 inh,HCV inh
Cc1ccc2[nH]c(C(=O)N3CCN(C(c4ccccc4)c4ccccc4)CC3)cc2c1,n,u,n,2.6µM,n,n
CCN(C=C1CC2C3CC=C4CC(O)CCC4(C)C3CCC2(C)C1=O)CC (stereo not drawn),n,x,x,x,x,n
NC(N)=NC(=O)Cc1c(Cl)cccc1Cl,n,1.85µM!,n,u,n,n
COC(=O)c1cn(-c2ccc(Cl)cc2)c(=O)c2ccccc12,n,x,n,2.9µM,n,u
Cc1cccc(CC(=O)NCCN2CCOCC2)c1,n,n,n,n,n,n
O=C(Nc1ccn(CCCNCc2ccc3c(c2)OCO3)c(=O)n1)OCc1ccccc1,n,x,x,x,x,10µM
C=C(CCO)C1=CCN(S(=O)(=O)C(C)(C)C)[C@H]1CCO,n,x,x,x,x,n
Cc1ccc(NC2CCCN(C(=O)c3ccc4[nH]ccc4c3)C2)cc1C (stereo not drawn),n,13µM,n,u,n,n
COc1ccc(NC(=O)CN2CCN(C(=O)c3ccco3)CC2)c(OC)c1,n,n,n,10.4µM,n,n
O=C(c1ccco1)N1CCN(c2ncnc3c2[nH]c2ccc(Cl)cc23)CC1,x,u,u,u,2.24µM,n[0.335 µM]
CCC(=O)N1CCc2cc(S(=O)(=O)CCC(=O)N3CCN(c4ccc(C(C)=O)cc4)CC3)ccc21,n,n,n,u,n,u
Cc1cc(N2CCN(C)CC2)nc2ccc(NC(=O)c3ccc(Br)o3)cc12,n,n,n,1.65µM,n,u
COC(=O)N1c2ccccc2C=Cc2ccccc21,n,n,n,u,n,n
O=c1c2ccccc2nc2c3ccccc3c(NCCN3CCOCC3)nn12,x,n[5.75 µM],n,n,n,x
COc1ccc(OC)c(S(=O)(=O)NCc2cc(-c3ccccc3)no2)c1,n,u,n,n,n,n
O=c1cc(-c2ccccc2)oc2ccc(Br)cc12,n,x,n,x,x,n
O=C(NCc1cccnc1)c1ccccc1CCc1ccccc1,n,n[1.15 µM],n,n,n,n
CCN1CCCC1CNC(=O)c1ccc2c(c1)N(Cc1ccccc1F)C(=O)c1ccccc1S2(=O)=O (stereo not drawn),n,n,n,9.28µM,n,10µM
CC1CCCC(C)N1C(=O)Cn1c(SCC(=O)Nc2ccc3c(c2)OCO3)nc2ccccc21 (stereo not drawn),n,13µM,n,u,n,n
CN(C(=O)C1CCCN(c2ncnc3c2nc2n3CCCCC2)C1)c1cccc(Cl)c1 (stereo not drawn),n,n,n,2.94µM,n,u
CN(C)CCNc1nc2sc3c(c2c(=O)n1-c1ccc(F)cc1)CCCCC3,n,u,n,10.4µM,n,u
Cc1cccc(OC(C)C(=O)Nc2ccc(S(=O)(=O)N3CCCC3)cc2)c1 (stereo not drawn),n,10µM,n,u,n,n
COc1ccc(Nc2nc(S(=O)(=O)c3ccc(C)cc3)c(Cl)s2)cc1,n,u,n,n,n,u
Cc1cc(OCC(=O)NCC(c2cccs2)N2CCOCC2)ccc1C(C)C (stereo not drawn),n,13µM,n,u,x,u
COc1ccc([C@H]2CC(=O)C=C(c3ccc(OC)c(F)c3)C2)cc1,n,n,n,u,x,n
SMILES,AMA1-RON2 inh,Pf growth 96h,SARS PLP yeast,Pf growth 48h,NS1 inh,HCV inh
COc1ccc(C(=O)N/N=C/c2c(CO)cnc(C)c2O)cc1,n,u,n,u,x,n
O=C1OC(c2ccccc2)=N/C1=C\C=C\c1ccccc1[N+](=O)[O-],n,0.465µM,n,n,n,n
Cc1cc(C)n(C(=O)/C(C#N)=N/Nc2cc(Cl)cc(Cl)c2)n1,n,u,n,11.7µM,x,10µM
O=C(C1CC1)N1N=C(c2ccc(Cl)cc2)CC1(O)C(F)(F)F (stereo not drawn),n,n,n,n,n,n
CCOc1ccc(NC(=O)NNC(=O)COc2ccc3ccccc3c2)cc1,n,2.6µM,n,n,n,n
O=C(Nc1cccnc1)c1cc2cc(Br)ccc2o1,n,u,n,n,n,u
CC1(C)OC(=O)C2=C(C[C@@H](C3CCCCC3)O[C@H]2c2ccc(Cl)cc2)O1,n,x,x,x,x,x
COc1ccc(OC)c(-n2c(-c3cccc(O)c3)n[nH]c2=S)c1,n,n,n,0.74µM,n,n
O=C(NCCc1ccccc1)C(=O)NCC1OCCCN1S(=O)(=O)c1cccs1 (stereo not drawn),n,n,n,n,n,n
CCCC[n+]1ccn(-c2nc3ccccc3nc2[N-]S(=O)(=O)c2ccc(C)cc2)c1,n,n,n,x,n,n
CCOC(=O)C1=CNS(=O)(=O)NC1CCc1ccccc1 (stereo not drawn),n,x,n,x,x,n
O=C(O)c1ccc(Cl)cc1NC(=O)C1CCN(S(=O)(=O)c2cccs2)CC1,n,x,x,x,x,x
CCC[C@H]1C[C@H](C(=O)N[C@@H]([C@H]2O[C@@H](SC)[C@@H](O)[C@@H](O)[C@@H]2O)[C@H](C)Cl)N(C)C1,x,0.0338µM,x,0.19µM,x,x
COc1cc2nc(/C=C/c3ccc(N(C)C)cc3)sc2cc1SC,17.8µM,u,n,u,u,u
CCOC(=O)c1cc(C(C)(C)C)oc1CNC(=O)c1c(C)oc2c1CCCC2,n,u,n,14.7µM,n,u
C=CCSc1nc2sc3c(c2c(=O)n1-c1ccccc1)CCN(C)C3,n,0.59µM,n,u,n,u
CCOc1ccc(NC(=O)c2cc3ccccc3cc2O)cc1,n,1.9µM,n,1µM,n,u
COC(=O)c1ccc(CSc2nc3sc4c(c3c(=O)n2C)CCCC4)o1,n,u,n,n,n,n
COc1ccc(OC)c(NC(=O)c2ccc(-c3cccs3)cc2)c1,28.2µM,n,n,n,x,u
O=C(OCC(=O)N(C1CCCCC1)C1CCCCC1)c1ccccc1O,n,u,n,u,n,n
Cc1cccc(OCCC(=O)Nc2ccc(S(=O)(=O)N3CCCC3)cc2)c1,n,n,n,u,n,u
OC(COc1ccccc1)CN1CCOCC1 (stereo not drawn),n,12µM,n,n,n,u
O=S1(=O)N[C@@H](Cc2ccccc2)COc2cc(N3CCC[C@@H]3CO)ccc21,n,x,x,x,x,x
CC(=O)Nc1ccc(/C=N/NC(=O)CNC(=O)c2ccccc2)cc1,n,n,n,n,n,n
O=C(Oc1ccc(Cl)c2cccnc12)N1CCOCC1,n,u,n,n,n,n
Cc1ccc(N2NC(=O)/C(=C\c3cc4c(cc3[N+](=O)[O-])OCO4)C2=O)cc1C,n,n,n,10µM,u,n

# Screening results as filed in PubChem BioAssay.
